Data on 17 compounds can be found in PubChem BioAssay (NCI).

Each structure is given as a SMILES string. Compounds without any hit were thinned out: in the full panel of roughly 79,000, 15% have a hit. Active and inactive are the calls of the source. Cut-off read from the data, not from the text of the source: active = growth inhibition above about 70%; inactive = the rest.

The nature of this test: NCI Yeast Anticancer Drug Screen. Data for the mec2-1 strain (AID 157). The settings on record: S. cerevisiae mec2-1 strain, at 50.0 µM (retest, dose inferred, filed as 5.0), stronger effect = higher value. In short, it runs like this: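 Vehicle-treated cultures served as reference for growth inhibition of compound-exposed mec2-1 yeast.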
Turning to `CC1CCN(CCOC(=O)C(c2ccccc2)C2C=CCCC2)C1C` (configuration not stated), the growth inhibition was 71% (active).

For `CC(CCCN(C)Cc1ccccc1)Nc1ccnc2cc(Cl)ccc12` (configuration not stated), the growth inhibition was 100% (active).

For the compound `O=C(/C(Cl)=N/O)c1ccccc1`, the growth inhibition was 100% (active).

Turning to `CN(C)C1C[C@@H](O[Si](C)(C)C(C)(C)C)C=C1S(=O)(=O)c1ccccc1` (some centres not stated), the growth inhibition is 100% (active).

Turning to `Nc1nnc(Cc2ccc(Br)cc2)o1`, the growth inhibition is -6% (inactive).

`CSc1nc(C)cc(SCc2ccc(Cl)cc2Cl)n1`: the growth inhibition is -7% (inactive).

On to `CC[N](CC)[Ge]([CH2]C)[CH2]C.CC[N](CC)[Ge]([CH2]C)[CH2]C`, for which the growth inhibition is 98% (active).

`Cc1c(-c2ccccc2)ccnc1/C=N/NC(=S)Nc1ccc(N(C)C)cc1`: the growth inhibition was 96% (active).

Consider `Cc1cc(C)nc(NS(=O)(=O)c2ccc(Nc3c4ccccc4nc4c(C(=O)NC(CO)(CO)CO)cccc34)cc2)n1`, for which the growth inhibition is -2% (inactive).

`CCCC(CCC)NCCOC(=O)C(CC)c1ccccc1` (configuration not stated): the growth inhibition was 23% (inactive).

With `OCCc1ccc(-n2cnc3c(Nc4ccc(Cl)cc4)ncnc32)cc1`, the growth inhibition is 95% (active).

Regarding `Cc1cccc(N2C(=O)c3ccccc3C2(c2ccccc2)N2CCCCC2)c1` (configuration not stated), the growth inhibition is -1% (inactive).

With `CCCCN(CCO)CCNc1ccc(C)c2sc3ccccc3c(=O)c12`, the growth inhibition was 99% (active).

`Cc1ccc(C)c(C(=O)CCN)c1`: the growth inhibition is 1% (inactive).

In the case of `O=C1C(C(O)(C(F)(F)Cl)C(F)(F)Cl)CCCC1C(O)(C(F)(F)Cl)C(F)(F)Cl` (configuration not stated), the growth inhibition was 100% (active).

As for `CC(C)c1cc2c(cc1O)C(O)C1(O)CCCC(C)(C)[C@H]1CC2` (some centres not stated), the growth inhibition was 100% (active).

Turning to `CN(C)[C@@H]1C(=O)C(C(=O)NCNc2nc3n[nH]nc3c(=O)[nH]2)=C(O)[C@@]2(O)C(=O)C3=C(O)c4c(O)cccc4[C@@](C)(O)[C@H]3C[C@@H]12`, the growth inhibition is 6% (inactive).
